Assay results: PubChem BioAssay (NCATS)
Records with an inconclusive call do not appear. The source made the active and inactive calls. Calls follow the shape of the dose curve; as a rule, active = well fitted curve in the direction sought with a large enough effect; inconclusive = small, poorly fitted or top-dose-only effect, or another doubt; inactive = no such curve, though single readings can be large; an effect the other way counts as inactive or inconclusive.

Legend:
[1] = qHTS of pediatric cancer cell lines to identify multiple opportunities for drug repurposing: Primary screen for SK-N-SH cells (AID 1347098); also: nearly all actives have a fitted effect of over 65% in size; also: potency is read from the fitted curve at half-maximal effect
Method in brief: (§1)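 Cells (500-1,000/well) rested 5 h, then received compounds for 48 h; metabolically active cells were measured by CellTiter-Glo luminescence. Final concentrations spanned up to 46 µM (MIPE, 11-point) or 0.59 nM-46 µM (NPC, 8-point) in primary screens, 11-point in follow-ups.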

[2] = qHTS of pediatric cancer cell lines to identify multiple opportunities for drug repurposing: Primary screen for NB1643 cells (AID 1347099); also: nearly all actives have a fitted effect of over 50% in size; also: potency is read from the fitted curve at half-maximal effect
Method in brief: (§2)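 Following a 5-hour attachment period, cells at 500-1,000/well received compounds and were cultured for 48 hours. CellTiter-Glo was added and luminescence read to estimate viable, metabolically active cells.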

[3] = qHTS of pediatric cancer cell lines to identify multiple opportunities for drug repurposing: Primary screen for LAN-5 cells (AID 1347100); also: potency is read from the fitted curve at half-maximal effect
Method in brief: as §1

[4] = qHTS of pediatric cancer cell lines to identify multiple opportunities for drug repurposing: Primary screen for Rh18 cells (AID 1347102); also: nearly all actives have a fitted effect of over 65% in size; also: potency is read from the fitted curve at half-maximal effect
Method in brief: as §1

[5] = qHTS of pediatric cancer cell lines to identify multiple opportunities for drug repurposing: Primary screen for OHS-50 cells (AID 1347103); also: nearly all actives have a fitted effect of over 40% in size
Method in brief: as §1

[6] = qHTS of pediatric cancer cell lines to identify multiple opportunities for drug repurposing: Primary screen for RD cells (AID 1347104); also: nearly all actives have a fitted effect of over 55% in size; also: potency is read from the fitted curve at half-maximal effect
Method in brief: as §2

[7] = qHTS of pediatric cancer cell lines to identify multiple opportunities for drug repurposing: Primary screen for MG 63 (6-TG R) cells (AID 1347105); also: nearly all actives have a fitted effect of over 50% in size
Method in brief: as §2

[8] = qHTS of pediatric cancer cell lines to identify multiple opportunities for drug repurposing: Primary screen for control Hh wild type fibroblast cells (AID 1347106); also: nearly all actives have a fitted effect of over 55% in size; also: potency is read from the fitted curve at half-maximal effect
Method in brief: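 Cells (500-1,000/well) in growth media were settled 5 h at 37 degrees C, then given compounds for 48 h. Viability was read as CellTiter-Glo luminescence. Primary runs used MIPE at 11 points (0.78 nM-46 µM) and NPC at 8 points (0.59 nM-46 µM); follow-ups used 11 points.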

[9] = qHTS of pediatric cancer cell lines to identify multiple opportunities for drug repurposing: Primary screen for Rh30 cells (AID 1347107); also: series mostly up to about 46 µM; nearly all actives have a fitted effect of over 75% in size
Method in brief: as §1

[10] = qHTS of pediatric cancer cell lines to identify multiple opportunities for drug repurposing: Primary screen for Rh41 cells (AID 1347108); also: nearly all actives have a fitted effect of over 70% in size; also: potency is read from the fitted curve at half-maximal effect
Method in brief: as §2

[11] = qHTS of pediatric cancer cell lines to identify multiple opportunities for drug repurposing: Primary screen for BT-12 cells (AID 1347101); also: nearly all actives have a fitted effect of over 25% in size
Method in brief: as §1

Measured: Potency

CC(C)C(=O)Nc1cccc(C2CN3CCSC3=N2)c1 (stereo not drawn)
not listed: [11]
inactive: all other assays above

CCN(CC)CC(=O)Nc1c(C)cccc1C(=O)OC
not listed: [3]
inactive: all other assays above

COc1ccc2c(c1)c(CC(=O)OC/C=C(\C)CC/C=C(\C)CCC=C(C)C)c(C)n2C(=O)c1ccc(Cl)cc1
not listed: [8] | [11]
inactive: all other assays above

Cc1nc2n(c(=O)c1CCN1CCC(C(=O)c3ccc(F)cc3)CC1)CCS2
not listed: [4] | [5] | [11]
inactive: all other assays above

CC(C)=CCC/C(C)=C/CC/C(C)=C/CCC(=O)OC/C=C(\C)CCC=C(C)C
not listed: [11]
inactive: all other assays above

COC(=O)C1=C(C)NC(COC(N)=O)=C(C(=O)OC(C)C)C1c1cccc(Cl)c1Cl (stereo not drawn)
active: [1] 24.4 µM
not listed: [5] | [8] | [11]
inactive: all other assays above

O=C1CC(c2ccc(Cl)cc2)CC(=O)N1
not listed: [6] | [11]
inactive: all other assays above

COC(=O)/C=C\C(=O)OC
not listed: [11]
inactive: all other assays above

CC(C)(C)c1ccc(C(=O)CCCCl)cc1
not listed: [11]
inactive: all other assays above

Cc1sccc1Br
not listed: [11]
inactive: all other assays above

C=CCNc1nc(NCC=C)nc(N2CCN(C(c3ccc(F)cc3)c3ccc(F)cc3)CC2)n1
not listed: [4] | [5] | [6] | [11]
inactive: all other assays above

CC(C)=CCNc1ncnc2c1ncn2[C@@H]1O[C@H](CO)[C@@H](O)[C@H]1O
active: [1] 5.45 µM | [2] 5.31 µM | [3] 5.96 µM | [4] 2.66 µM | [6] 13.3 µM | [8] 8.41 µM | [10] 6.68 µM

CC(C)C(C)(C)C(C)(C)C(C)(C)S
not listed: [3]
inactive: all other assays above

CCCCCOc1ccc(C2SC(=O)NC2=O)cc1OCC (stereo not drawn)
not listed: [3] | [5] | [11]
inactive: all other assays above

O=C(O)C(=O)Nc1cccc(-c2nn[nH]n2)c1
not listed: [3]
inactive: all other assays above

CN1Cc2cc(C(=O)N3CCC(C4CCNCC4)CC3)ccc2N[C@@H](CC(=O)O)C1=O
not listed: [3] | [6] | [10] | [11]
inactive: all other assays above

CC1(C)S[C@@H]2[C@H](NC(=O)C(c3ccccc3)S(=O)(=O)O)C(=O)N2[C@H]1C(=O)O (stereo partly drawn)
not listed: [3] | [4] | [6]
inactive: all other assays above

COc1ccc(CCC(C)=O)cc1
not listed: [3]
inactive: all other assays above

CC(C)(C)C(=O)OCOC(=O)C1N2C(=O)CC2S(=O)(=O)C1(C)C (stereo not drawn)
not listed: [3] | [6] | [11]
inactive: all other assays above

C[C@H](CN1CCCC1)C(=O)c1ccc(C(F)(F)F)cc1
not listed: [3] | [11]
inactive: all other assays above
